Measurements from PubChem BioAssay (NCATS).
Records with an inconclusive call do not appear. Calls of active or inactive are those of the source. Calls come from the whole dose curve; as a rule, active = well fitted curve in the direction sought with a large enough effect; inconclusive = small, poorly fitted or top-dose-only effect, or another doubt; inactive = no such curve, though single readings can be large; an effect the other way counts as inactive or inconclusive.

Experiments:
[1] = Cell Viability - H-4-II-E (AID 543); conditions: H-4-II-E rat hepatoma viability; series mostly up to 92.2 µM;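 note: cells exposed to compound for 40 hours; % is set by controls: 0 for no effect and ±100 for the full control effect; nearly all actives have a fitted effect of over 35% in size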
Method in brief: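 Here, cytotoxicity is measured in the rat hepatoma line H-4-II-E as loss of intracellular ATP after 40 hr compound treatment, detected by luciferase luminescence.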

[2] = Cell Viability - SH-SY5Y (AID 544); conditions: SH-SY5Y neuroblastoma cell viability; viability change, negative = cytotoxic: at 92.2 µM (top of the series);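 note: cells exposed to compound for 40 hours; nearly all actives have a fitted effect of over 55% in size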
Method in brief: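 Cytotoxicity is scored as a concentration-dependent fall in intracellular ATP in human SH-SY5Y cells treated 40 hr in complete culture medium. Potency is expressed as AC50 from a Hill equation fit.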

[3] = Cell Viability - Renal Proximal Tubule (AID 545); conditions: renal proximal tubule cells viability, primary cells of rat origin; series mostly up to 91.7 µM;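 note: cells exposed to compound for 40 hours; nearly all actives have a fitted effect of over 40% in size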
Method in brief: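 Luminescent ATP signal (CellTiter-Glo) served as the viability read-out after 40 hr compound exposure of freshly isolated rat proximal tubule cells at 37 °C. Concentration-dependent ATP loss was fitted with the Hill equation to give AC50.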

[4] = Cell Viability - Mesenchymal (AID 546); conditions: mesenchymal cells viability, qHTS; series mostly up to 91.7 µM;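 note: cells exposed to compound for 40 hours before reading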
Method in brief: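 AC50 values reflect the drop in intracellular ATP in a human kidney mesenchymal line derived from normal glomeruli. Treatment lasts 40 hr at 37 °C in complete medium, and the signal comes from CellTiter-Glo luminescence.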

[5] = Cellular Toxicity (caspase-3) Jurkat (AID 655); conditions: Jurkat caspase-3 activation, luminescence; caspase-3 activation: at 92.2 µM (top of the series), DMSO = 0%, tamoxifen = 100%;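 note: cells exposed to compound for 16 h at 37 °C before reading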
Method in brief: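 5000 Jurkat cells/well; compound 16 hr, 37 °C; Caspase-Glo 3/7 added, 20 min RT; luminescence read. Norm: DMSO = 0%, tamoxifen 100 uM = 100%. AC50, Hill model.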

[6] = Cellular Toxicity (caspase-3) HUV-EC-C (AID 656); conditions: HUV-EC-C cells, caspase-3 activation (apoptosis), vehicle = 0, 100 µM tamoxifen = 100%; series mostly up to 92.2 µM
Method in brief: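 qHTS; HUV-EC-C, 1000 cells/well; 5 hr settle, 16 hr cmpd, 37°C; Caspase-Glo 3/7, 20 min RT; luminescence. Norm: DMSO = 0%, tamoxifen 100 uM = 100%. Hill-fit AC50.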

[7] = Cellular Toxicity (caspase-3) SHSY5Y (AID 657); conditions: SH-SY5Y caspase-3 activation, DMSO zero, 10 µM staurosporine = 100%; series mostly up to 91.7 µM;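 note: cells exposed to compound for 16 hours at 37 °C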
Method in brief: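 qHTS, SH-SY5Y, 1500 cells/well, 5 h pre-incubation 37 °C; compound 16 h 37 °C; Caspase-Glo 3/7 1 h RT; luminescence. Norm.: DMSO = 0, 10 uM staurosporine = 100%. Hill fit → AC50.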

[8] = Cellular Toxicity (caspase-3) MRC-5 (AID 659); conditions: MRC-5 cells, luminescence, normalized: DMSO 0%, 10 µM staurosporine 100%; series mostly up to 91.7 µM
Method in brief: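 Concentration-dependent caspase 3/7 activation is measured in human normal lung fibroblasts (MRC-5) following 16-hour treatment. AC50 values come from standard Hill-equation modeling of luminescence normalized to DMSO and 10 uM staurosporine.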

[9] = Cellular Toxicity (caspase-3) HepG2 (AID 654); conditions: HepG2 caspase-3 activation, luminescence; series mostly up to 92.2 µM;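 note: cells exposed to compound for 16 hours before reading; 0% = DMSO alone and 100% = caspase signal from 100 µM tamoxifen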
Method in brief: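 qHTS, HepG2, 1500 cells/well, complete medium; cpd 16 h 37 °C; Caspase-Glo 3/7, 20 min RT; lum. Norm: DMSO vs 100 uM tamoxifen; AC50 Hill fit.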

[10] = Cellular Toxicity (caspase-3) BJ (AID 658); conditions: BJ fibroblasts, luminescence, normalized: DMSO 0%, staurosporine 100%; series mostly up to 91.7 µM;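 note: cells exposed to compound for 16 hours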
Method in brief: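 Readout: Caspase-Glo 3/7 luminescence increase in BJ cells after 16 hr treatment at 37 °C. Staurosporine and tamoxifen served as positive controls; AC50 values came from Hill modelling of data normalized to DMSO and 10 uM staurosporine.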

Cc1cccc(C)c1[N+](=O)[O-]
inactive: Potency [1] | Potency [2] | Potency [3] | Potency [4] | caspase-3 activation [5] 0.339% | outcome [6] | outcome [7] | outcome [8]

CCCCCCCCN
inactive: Potency [1] | Potency [2] | Potency [4] | Potency [9] | caspase-3 activation [5] 1.3% | outcome [6] | outcome [7] | outcome [10] | outcome [8]

CC#N
inactive: Potency [2] | Potency [3] | Potency [4] | Potency [9] | caspase-3 activation [5] 1.05% | outcome [6] | outcome [7] | outcome [10] | outcome [8]

O=[N+]([O-])c1ccc(NCCO)c(OCCO)c1
inactive: Potency [1] | Potency [2] | Potency [4] | Potency [9] | caspase-3 activation [5] 3.12% | outcome [6] | outcome [7] | outcome [10] | outcome [8]

Cc1ccccc1C(=O)O
inactive: Potency [1] | Potency [2] | Potency [4] | Potency [9] | caspase-3 activation [5] -1.34% | outcome [7] | outcome [10] | outcome [8]
